# Test results from PubChem BioAssay AID1159580 (chemical genetic matrix, 2015).
# In all, about 5,500 compounds went through this assay and about 2,000 (36%) were called active. About 18% were inconclusive and are not listed. This is one part of the list. A number with no mark means an inactive call. No stated cut-off is given here; in the data, active means normalized growth mostly below about 0.91 (no sharp cut-off); inconclusive means no clear call, values can overlap the other calls; inactive means mostly above about 0.92.
# Assay: chemical genetic growth profiling, strain panel (AID 1159580);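 further: tested at 20 µM; growth read once vehicle control cultures reached saturation at 30 °C; 1 = growth at the plate median or of vehicle wells; lower values mean less growth of the strain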
# Conditions: S. cerevisiae deletion strains, growth OD
structure (smiles),measurement,setting,value
CC12CCCCC1(Br)[N+](=O)N2[O-] (stereo unspecified),normalized growth,"locus YAL021C, strain ccr4, hits give low values",0.951
same,normalized growth,"locus YAL026C, strain drs2, hits give low values",0.899 (active)
same,normalized growth,"locus YAL030W, strain snc1, hits give low values",0.997
same,normalized growth,"locus YBL061C, strain skt5, hits give low values",0.978
same,normalized growth,"locus YBR009C, strain hhf1, hits give low values",0.939
same,normalized growth,"locus YBR023C, strain chs3, hits give low values",0.976
same,normalized growth,"locus YBR171W, strain sec66, hits give low values",0.964
same,normalized growth,"locus YBR231C, strain swc5, hits give low values",0.992
same,normalized growth,"locus YBR279W, strain paf1, hits give low values",0.972
same,normalized growth,"locus YCL011C, strain gbp2, hits give low values",0.943
same,normalized growth,"locus YCL016C, strain dcc1, hits give low values",0.951
same,normalized growth,"locus YCL069W, strain vba3, hits give low values",0.986
same,normalized growth,"locus YCR088W, strain abp1, hits give low values",0.983
same,normalized growth,"locus YDL005C, strain med2, hits give low values",0.969
same,normalized growth,"locus YDL040C, strain nat1, hits give low values",0.991
same,normalized growth,"locus YDR001C, strain nth1, hits give low values",1.01
same,normalized growth,"locus YDR069C, strain doa4, hits give low values",0.91
same,normalized growth,"locus YDR137W, strain rgp1, hits give low values",0.857
same,normalized growth,"locus YDR159W, strain sac3, hits give low values",0.995
same,normalized growth,"locus YDR195W, strain ref2",1.01
same,normalized growth,"locus YDR297W, strain sur2, hits give low values",1
same,normalized growth,"locus YDR334W, strain swr1, hits give low values",0.984
same,normalized growth,"locus YDR335W, strain msn5, hits give low values",0.974
same,normalized growth,"locus YDR392W, strain spt3, hits give low values",0.948
same,normalized growth,"locus YEL003W, strain gim4, hits give low values",0.994
same,normalized growth,"locus YEL037C, strain rad23, hits give low values",0.998
same,normalized growth,"locus YEL061C, strain CIN8 (second series), hits give low values",0.993
same,normalized growth,"locus YER015W, strain faa2, hits give low values",0.993
same,normalized growth,"locus YER016W, strain bim1, hits give low values",0.999
same,normalized growth,"locus YER111C, strain swi4, hits give low values",0.967
same,normalized growth,"locus YER155C, strain BEM2 (second series), hits give low values",0.853 (active)
same,normalized growth,"locus YFR010W, strain ubp6, hits give low values",0.922
same,normalized growth,"locus YGL167C, strain pmr1, hits give low values",0.993
same,normalized growth,"locus YGL173C, strain kem1, hits give low values",0.953
same,normalized growth,"locus YGL227W, strain vid30, hits give low values",0.992
same,normalized growth,"locus YGL240W, strain doc1, hits give low values",0.992
same,normalized growth,"locus YGL253W, strain hxk2, hits give low values",0.989
same,normalized growth,"locus YHR013C, strain ard1, hits give low values",0.919
same,normalized growth,"locus YHR027C, strain rpn1, hits give low values",0.966
same,normalized growth,"locus YHR142W, strain chs7, hits give low values",0.942
same,normalized growth,"locus YJL092W, strain hpr5, hits give low values",0.989
same,normalized growth,"locus YJL095W, strain BCK1 (second series), hits give low values",0.993
same,normalized growth,"locus YJL115W, strain asf1, hits give low values",0.987
same,normalized growth,"locus YJL129C, strain trk1, hits give low values",0.997
same,normalized growth,"locus YJL154C, strain vps35, hits give low values",0.997
same,normalized growth,"locus YJL164C, strain tpk1, hits give low values",0.951
same,normalized growth,"locus YJL166W, strain qcr8, hits give low values",0.961
same,normalized growth,"locus YJL187C, strain SWE1, hits give low values",0.986
same,normalized growth,"locus YKL160W, strain elf1, hits give low values",0.944
same,normalized growth,"locus YKR026C, strain gcn3, hits give low values",0.985
same,normalized growth,"locus YKR091W, strain srl3, hits give low values",0.989
same,normalized growth,"locus YLL001W, strain dnm1, hits give low values",0.967
same,normalized growth,"locus YLL026W, hits give low values",0.991
same,normalized growth,"locus YLL041C, strain sdh2, hits give low values",0.999
same,normalized growth,"locus YLR027C, strain aat2, hits give low values",0.954
same,normalized growth,"locus YLR221C, strain rsa3, hits give low values",0.927
same,normalized growth,"locus YLR258W, strain gsy2, hits give low values",0.967
same,normalized growth,"locus YLR262C, strain YPT6 (second series), hits give low values",0.815 (active)
same,normalized growth,"locus YLR320W, strain mms22, hits give low values",0.954
same,normalized growth,"locus YLR342W, strain FKS1, hits give low values",0.946
same,normalized growth,"locus YLR357W, strain rsc2, hits give low values",0.914
same,normalized growth,"locus YLR370C, strain arc18, hits give low values",0.966
same,normalized growth,"locus YLR384C, strain iki3, hits give low values",0.984
same,normalized growth,"locus YML120C, strain ndi1, hits give low values",1
same,normalized growth,"locus YMR058W, strain fet3, hits give low values",0.951
same,normalized growth,"locus YMR125W, strain sto1, hits give low values",1.02
same,normalized growth,"locus YMR129W, hits give low values",0.98
same,normalized growth,"locus YMR205C, strain PFK2, hits give low values",0.995
same,normalized growth,"locus YMR231W, strain pep5, hits give low values",0.997
same,normalized growth,"locus YNL071W, strain lat1, hits give low values",0.946
same,normalized growth,"locus YNL209W, strain ssb2, hits give low values",0.963
same,normalized growth,"locus YNL248C, strain rpa49, hits give low values",0.954
same,normalized growth,"locus YNL322C, strain KRE1 (second series), hits give low values",0.979
same,normalized growth,"locus YNR049C, strain mso1, hits give low values",0.999
same,normalized growth,"locus YOR001W, strain rrp6, hits give low values",0.958
same,normalized growth,"locus YOR070C, strain gyp1, hits give low values",0.994
same,normalized growth,"locus YOR080W, strain dia2, hits give low values",1
same,normalized growth,"locus YOR083W, strain WHI5, hits give low values",0.895
same,normalized growth,"locus YOR106W, strain vam3, hits give low values",0.884
same,normalized growth,"locus YOR265W, strain rbl2, hits give low values",0.991
same,normalized growth,"locus YOR270C, strain vph1, hits give low values",0.81
same,normalized growth,"locus YOR290C, strain snf2, hits give low values",0.976
same,normalized growth,"locus YPL051W, strain arl3, hits give low values",0.936
same,normalized growth,"locus YPL078C, strain atp4, hits give low values",0.967
same,normalized growth,"locus YPL106C, strain sse1, hits give low values",0.941
same,normalized growth,"locus YPL240C, strain hsp82, hits give low values",0.978
